# Test results from article PMC7862700, “An all-to-all approach to the identification of sequence-specific readers for epigenetic DNA modifications on cytosine”.
# Tests used:
# Assay in all cases: DAPPL (digital affinity profiling via proximity ligation, sequencing); 10 mM Tris-HCl pH 7.5, 50 mM NaCl, 1 mM DTT, 4% glycerol, room temperature, 30 min; GST-TFs on glutathione beads, 16-mer random dsDNA library, 0.1% formaldehyde crosslink after washing; high values mean tight binding
# FLI1 = molecular target: T1, FLI1 (Homo sapiens, UniProt Q01543 1-452); conditions: protein: recombinant; tags: N-terminal GST; dsDNA, one strand shown
# T1 sequence: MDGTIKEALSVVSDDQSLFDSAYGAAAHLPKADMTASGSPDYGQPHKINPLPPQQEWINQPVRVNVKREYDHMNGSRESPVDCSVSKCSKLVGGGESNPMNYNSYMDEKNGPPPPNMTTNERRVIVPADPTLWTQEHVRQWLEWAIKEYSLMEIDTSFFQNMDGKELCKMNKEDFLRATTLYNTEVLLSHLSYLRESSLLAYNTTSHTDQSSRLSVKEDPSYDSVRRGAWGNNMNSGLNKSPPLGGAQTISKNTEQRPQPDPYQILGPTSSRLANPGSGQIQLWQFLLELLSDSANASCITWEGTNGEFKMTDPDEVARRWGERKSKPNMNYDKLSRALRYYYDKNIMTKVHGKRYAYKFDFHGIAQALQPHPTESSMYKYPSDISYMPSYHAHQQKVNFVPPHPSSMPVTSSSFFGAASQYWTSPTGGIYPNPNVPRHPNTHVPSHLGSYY
# Method in brief: (§1)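 Beads coated with glutathione captured GST-fused human transcription factors that had been expressed in yeast, and the factors were then given DNA barcodes and pooled with a tag-only sample. The pools were incubated with 200 nmole of a random double-stranded 16-mer DNA library in Tris/NaCl/DTT/glycerol buffer for 30 min at room temperature, washed, crosslinked with 0.1% formaldehyde and proximity-ligated with BsaI/T4 ligase at 37 °C for 1 h. PCR amplification and Illumina NextSeq500 sequencing came last. Binding signal is each hexamer's read frequency for a factor divided by its frequency for the tag-only sample.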
# ELK1 = molecular target: T2, ELK1 (Homo sapiens, UniProt P19419 1-428); conditions: protein: recombinant; tags: N-terminal GST; dsDNA, one strand shown
# T2 sequence: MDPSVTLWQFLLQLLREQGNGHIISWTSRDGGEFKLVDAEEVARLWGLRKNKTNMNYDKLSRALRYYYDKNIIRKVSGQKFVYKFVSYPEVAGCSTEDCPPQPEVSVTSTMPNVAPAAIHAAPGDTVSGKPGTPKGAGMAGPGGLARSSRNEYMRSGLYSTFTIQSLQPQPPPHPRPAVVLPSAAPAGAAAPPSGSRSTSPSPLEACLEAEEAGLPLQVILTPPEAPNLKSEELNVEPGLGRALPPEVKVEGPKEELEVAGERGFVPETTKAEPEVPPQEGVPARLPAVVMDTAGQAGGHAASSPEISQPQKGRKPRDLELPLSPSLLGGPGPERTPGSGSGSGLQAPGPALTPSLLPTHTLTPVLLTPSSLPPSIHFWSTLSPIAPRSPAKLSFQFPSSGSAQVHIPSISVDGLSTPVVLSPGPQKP
# Method in brief: as §1
# GABPA = molecular target: T3, GABPA (Homo sapiens, UniProt Q06546 1-454); conditions: protein: recombinant; tags: N-terminal GST; dsDNA, one strand shown
# T3 sequence: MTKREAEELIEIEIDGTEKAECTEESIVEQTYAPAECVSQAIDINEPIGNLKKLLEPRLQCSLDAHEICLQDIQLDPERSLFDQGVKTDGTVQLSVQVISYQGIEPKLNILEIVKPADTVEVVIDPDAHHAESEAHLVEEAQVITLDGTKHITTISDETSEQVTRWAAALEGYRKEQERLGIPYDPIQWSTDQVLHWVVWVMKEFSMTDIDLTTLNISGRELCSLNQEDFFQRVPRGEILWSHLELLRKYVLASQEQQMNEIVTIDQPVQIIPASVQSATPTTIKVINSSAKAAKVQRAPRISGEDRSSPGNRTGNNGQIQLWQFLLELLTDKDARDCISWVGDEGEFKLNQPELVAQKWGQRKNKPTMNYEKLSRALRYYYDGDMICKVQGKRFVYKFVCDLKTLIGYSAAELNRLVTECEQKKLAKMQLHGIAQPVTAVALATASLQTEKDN
# Method in brief: as §1
# ERG = molecular target: T4, ERG (Homo sapiens, UniProt P11308 1-479); conditions: protein: recombinant; tags: N-terminal GST; dsDNA, one strand shown
# T4 sequence: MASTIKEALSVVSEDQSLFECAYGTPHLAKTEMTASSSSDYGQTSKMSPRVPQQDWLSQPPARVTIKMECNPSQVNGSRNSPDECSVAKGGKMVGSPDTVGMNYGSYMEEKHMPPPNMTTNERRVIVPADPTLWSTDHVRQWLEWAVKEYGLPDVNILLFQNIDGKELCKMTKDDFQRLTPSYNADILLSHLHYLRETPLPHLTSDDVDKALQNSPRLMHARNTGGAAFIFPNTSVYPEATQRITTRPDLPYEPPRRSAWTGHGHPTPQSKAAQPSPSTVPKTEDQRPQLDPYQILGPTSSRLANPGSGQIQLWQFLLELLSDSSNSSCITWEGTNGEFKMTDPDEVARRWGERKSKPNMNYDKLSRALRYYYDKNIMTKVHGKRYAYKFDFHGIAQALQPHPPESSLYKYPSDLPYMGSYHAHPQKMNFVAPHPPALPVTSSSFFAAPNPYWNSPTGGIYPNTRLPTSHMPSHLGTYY
# Method in brief: as §1
# ELF1 = ELF1 (Homo sapiens, UniProt P32519 1-619); conditions: protein: recombinant; tags: N-terminal GST; dsDNA, one strand shown
# Method in brief: as §1
# EHF = molecular target: T5, EHF (Homo sapiens, UniProt Q9NZC4 1-300); conditions: protein: recombinant; tags: N-terminal GST; dsDNA, one strand shown
# T5 sequence: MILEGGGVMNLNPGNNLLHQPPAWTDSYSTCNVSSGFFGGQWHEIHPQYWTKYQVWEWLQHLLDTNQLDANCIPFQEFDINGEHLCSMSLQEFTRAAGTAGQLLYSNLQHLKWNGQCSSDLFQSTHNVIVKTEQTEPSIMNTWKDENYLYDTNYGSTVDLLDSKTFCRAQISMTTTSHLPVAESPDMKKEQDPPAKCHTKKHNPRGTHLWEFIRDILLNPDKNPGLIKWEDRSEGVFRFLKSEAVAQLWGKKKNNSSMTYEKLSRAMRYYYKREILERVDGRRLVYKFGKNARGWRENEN
# Method in brief: as §1
# SPI1 = SPI1 (Homo sapiens, UniProt P17947 1-270); conditions: protein: recombinant; tags: N-terminal GST; dsDNA, one strand shown
# Method in brief: as §1
# SPIB = SPIB (Homo sapiens, UniProt Q01892 1-262); conditions: protein: recombinant; tags: N-terminal GST; dsDNA, one strand shown
# Method in brief: as §1
# ELK3 = molecular target: T6, ELK3 (Homo sapiens, UniProt P41970 1-407); conditions: protein: recombinant; tags: N-terminal GST; dsDNA, one strand shown
# T6 sequence: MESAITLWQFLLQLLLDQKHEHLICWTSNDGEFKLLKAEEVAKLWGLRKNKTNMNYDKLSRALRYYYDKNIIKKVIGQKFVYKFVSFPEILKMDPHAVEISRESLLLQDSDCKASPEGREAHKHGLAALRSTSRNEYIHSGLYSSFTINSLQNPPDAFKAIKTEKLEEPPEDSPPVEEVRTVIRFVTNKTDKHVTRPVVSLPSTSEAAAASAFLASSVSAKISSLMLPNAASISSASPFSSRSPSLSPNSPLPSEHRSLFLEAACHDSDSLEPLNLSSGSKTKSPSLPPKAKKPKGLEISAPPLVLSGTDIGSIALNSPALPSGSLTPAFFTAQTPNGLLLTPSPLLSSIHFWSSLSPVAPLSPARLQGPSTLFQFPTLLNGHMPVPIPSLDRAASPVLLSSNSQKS
# Method in brief: as §1
# FEV = molecular target: T7, FEV (Homo sapiens, UniProt Q99581 1-238); conditions: protein: recombinant; tags: N-terminal GST; dsDNA, one strand shown
# T7 sequence: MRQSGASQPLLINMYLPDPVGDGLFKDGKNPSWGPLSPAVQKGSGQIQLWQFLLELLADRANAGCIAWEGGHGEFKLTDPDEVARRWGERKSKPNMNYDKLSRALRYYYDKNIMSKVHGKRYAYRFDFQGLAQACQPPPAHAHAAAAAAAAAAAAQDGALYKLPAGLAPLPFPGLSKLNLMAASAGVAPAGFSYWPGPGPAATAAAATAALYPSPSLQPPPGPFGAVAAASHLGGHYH
# Method in brief: as §1
# ETV5 = ETV5 (Homo sapiens, UniProt P41161 1-510); conditions: protein: recombinant; tags: N-terminal GST; dsDNA, one strand shown
# Method in brief: as §1
# HSF1 = HSF1 (Homo sapiens, UniProt Q00613 1-529); conditions: protein: recombinant; tags: N-terminal GST; chain copies: 3; dsDNA, one strand shown
# Method in brief: as §1
# SPIC = molecular target: T8, SPIC (Homo sapiens, UniProt Q8N5J4 1-248); conditions: protein: recombinant; tags: N-terminal GST; dsDNA, one strand shown
# T8 sequence: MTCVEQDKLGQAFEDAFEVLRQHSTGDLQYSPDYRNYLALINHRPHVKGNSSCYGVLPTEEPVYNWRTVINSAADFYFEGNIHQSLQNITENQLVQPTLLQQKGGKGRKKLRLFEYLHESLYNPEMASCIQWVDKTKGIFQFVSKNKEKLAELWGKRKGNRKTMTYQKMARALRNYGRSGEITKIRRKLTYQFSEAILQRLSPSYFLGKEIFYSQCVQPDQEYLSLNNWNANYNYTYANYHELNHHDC
# Method in brief: as §1
# ELF4 = ELF4 (Homo sapiens, UniProt Q99607 1-663); conditions: protein: recombinant; tags: N-terminal GST; dsDNA, one strand shown
# Method in brief: as §1
# ELK4 = molecular target: T9, ELK4 (Homo sapiens, UniProt P28324-2 1-405); conditions: protein: recombinant; tags: N-terminal GST; dsDNA, one strand shown
# T9 sequence: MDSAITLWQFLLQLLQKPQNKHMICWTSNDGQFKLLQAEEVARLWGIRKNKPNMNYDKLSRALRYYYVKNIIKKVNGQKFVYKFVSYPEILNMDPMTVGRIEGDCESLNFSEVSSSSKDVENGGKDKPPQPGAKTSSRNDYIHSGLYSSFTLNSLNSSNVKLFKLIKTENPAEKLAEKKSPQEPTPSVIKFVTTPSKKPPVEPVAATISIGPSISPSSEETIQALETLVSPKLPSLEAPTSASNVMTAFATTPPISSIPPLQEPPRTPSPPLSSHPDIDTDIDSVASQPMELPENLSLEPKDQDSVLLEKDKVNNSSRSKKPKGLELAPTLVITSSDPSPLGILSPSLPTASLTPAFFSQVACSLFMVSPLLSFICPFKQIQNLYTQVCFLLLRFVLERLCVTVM
# Method in brief: as §1
# ETV2 = molecular target: T10, ETV2 (Homo sapiens, UniProt O00321 1-342); conditions: protein: recombinant; tags: N-terminal GST; dsDNA, one strand shown
# T10 sequence: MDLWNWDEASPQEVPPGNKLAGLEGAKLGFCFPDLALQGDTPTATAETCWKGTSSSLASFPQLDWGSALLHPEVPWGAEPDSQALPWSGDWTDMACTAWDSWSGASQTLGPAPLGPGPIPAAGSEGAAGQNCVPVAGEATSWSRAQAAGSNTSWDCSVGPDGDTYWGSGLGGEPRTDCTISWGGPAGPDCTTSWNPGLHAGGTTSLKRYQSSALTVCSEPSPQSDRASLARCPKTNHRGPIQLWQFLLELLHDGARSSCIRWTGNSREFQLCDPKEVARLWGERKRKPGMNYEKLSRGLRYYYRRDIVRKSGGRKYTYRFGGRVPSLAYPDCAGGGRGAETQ
# Method in brief: as §1
# ELF3 = molecular target: T11, ELF3 (Homo sapiens, UniProt P78545 1-371); conditions: protein: recombinant; tags: N-terminal GST; dsDNA, one strand shown
# T11 sequence: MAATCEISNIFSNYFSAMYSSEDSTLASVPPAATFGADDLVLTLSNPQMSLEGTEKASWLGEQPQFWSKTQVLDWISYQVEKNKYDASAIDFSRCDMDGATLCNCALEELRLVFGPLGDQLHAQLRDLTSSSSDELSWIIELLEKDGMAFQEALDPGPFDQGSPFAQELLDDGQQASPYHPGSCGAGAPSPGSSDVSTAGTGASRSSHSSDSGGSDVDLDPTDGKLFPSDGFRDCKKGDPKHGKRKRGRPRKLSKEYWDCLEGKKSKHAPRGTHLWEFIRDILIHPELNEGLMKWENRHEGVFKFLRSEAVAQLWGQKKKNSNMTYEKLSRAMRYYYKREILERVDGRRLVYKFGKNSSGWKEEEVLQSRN
# Method in brief: as §1
# CRX = CRX (Homo sapiens, UniProt O43186 1-299); conditions: protein: recombinant; tags: N-terminal GST; dsDNA, one strand shown
# Method in brief: as §1
# ETV1 = ETV1 (Homo sapiens, UniProt P50549 1-477); conditions: protein: recombinant; tags: N-terminal GST; dsDNA, one strand shown
# Method in brief: as §1
# ETV1, sequence (P50549 whole entry): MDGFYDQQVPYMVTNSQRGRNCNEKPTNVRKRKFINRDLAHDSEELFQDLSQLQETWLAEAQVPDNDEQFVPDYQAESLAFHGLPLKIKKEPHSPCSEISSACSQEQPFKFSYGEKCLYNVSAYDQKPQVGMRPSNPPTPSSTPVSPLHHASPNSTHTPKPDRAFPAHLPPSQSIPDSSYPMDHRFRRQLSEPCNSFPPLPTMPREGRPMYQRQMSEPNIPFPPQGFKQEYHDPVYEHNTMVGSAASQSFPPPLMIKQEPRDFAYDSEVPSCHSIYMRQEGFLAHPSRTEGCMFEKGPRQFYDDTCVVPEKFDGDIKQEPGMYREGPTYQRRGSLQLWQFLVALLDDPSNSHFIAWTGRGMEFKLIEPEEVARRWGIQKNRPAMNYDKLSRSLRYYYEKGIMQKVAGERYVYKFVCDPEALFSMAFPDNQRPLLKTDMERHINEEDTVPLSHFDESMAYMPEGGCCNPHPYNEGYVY
# HSF1, sequence (Q00613 whole entry): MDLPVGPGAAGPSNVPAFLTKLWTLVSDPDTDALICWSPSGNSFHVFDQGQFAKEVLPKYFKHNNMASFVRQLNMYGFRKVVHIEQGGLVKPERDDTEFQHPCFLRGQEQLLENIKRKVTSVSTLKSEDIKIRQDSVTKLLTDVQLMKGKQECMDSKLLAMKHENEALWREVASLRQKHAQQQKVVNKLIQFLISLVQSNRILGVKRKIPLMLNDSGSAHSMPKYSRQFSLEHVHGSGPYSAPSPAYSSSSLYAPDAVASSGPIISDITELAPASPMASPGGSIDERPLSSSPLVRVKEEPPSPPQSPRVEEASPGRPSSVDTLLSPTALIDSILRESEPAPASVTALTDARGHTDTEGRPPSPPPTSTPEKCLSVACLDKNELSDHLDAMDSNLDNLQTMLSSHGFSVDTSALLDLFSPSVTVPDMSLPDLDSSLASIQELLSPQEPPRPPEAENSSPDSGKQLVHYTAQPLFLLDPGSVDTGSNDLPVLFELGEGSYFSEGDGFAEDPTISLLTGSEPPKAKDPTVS
# ETV5, sequence (P41161 whole entry): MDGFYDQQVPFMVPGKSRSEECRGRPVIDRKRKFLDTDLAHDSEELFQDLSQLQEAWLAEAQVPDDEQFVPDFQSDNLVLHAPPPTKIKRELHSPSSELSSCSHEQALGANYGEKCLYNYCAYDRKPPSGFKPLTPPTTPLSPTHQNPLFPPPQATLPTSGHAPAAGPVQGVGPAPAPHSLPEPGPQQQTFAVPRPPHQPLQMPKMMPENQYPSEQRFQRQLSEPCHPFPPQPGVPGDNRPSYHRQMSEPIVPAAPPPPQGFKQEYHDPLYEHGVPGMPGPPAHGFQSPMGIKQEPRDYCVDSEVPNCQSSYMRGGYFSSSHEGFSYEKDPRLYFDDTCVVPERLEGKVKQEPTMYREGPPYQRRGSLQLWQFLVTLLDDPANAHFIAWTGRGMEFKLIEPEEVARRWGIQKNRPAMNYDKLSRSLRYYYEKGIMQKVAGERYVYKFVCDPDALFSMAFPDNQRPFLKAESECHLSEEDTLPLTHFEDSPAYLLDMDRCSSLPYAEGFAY
# ELF4, sequence (Q99607 whole entry): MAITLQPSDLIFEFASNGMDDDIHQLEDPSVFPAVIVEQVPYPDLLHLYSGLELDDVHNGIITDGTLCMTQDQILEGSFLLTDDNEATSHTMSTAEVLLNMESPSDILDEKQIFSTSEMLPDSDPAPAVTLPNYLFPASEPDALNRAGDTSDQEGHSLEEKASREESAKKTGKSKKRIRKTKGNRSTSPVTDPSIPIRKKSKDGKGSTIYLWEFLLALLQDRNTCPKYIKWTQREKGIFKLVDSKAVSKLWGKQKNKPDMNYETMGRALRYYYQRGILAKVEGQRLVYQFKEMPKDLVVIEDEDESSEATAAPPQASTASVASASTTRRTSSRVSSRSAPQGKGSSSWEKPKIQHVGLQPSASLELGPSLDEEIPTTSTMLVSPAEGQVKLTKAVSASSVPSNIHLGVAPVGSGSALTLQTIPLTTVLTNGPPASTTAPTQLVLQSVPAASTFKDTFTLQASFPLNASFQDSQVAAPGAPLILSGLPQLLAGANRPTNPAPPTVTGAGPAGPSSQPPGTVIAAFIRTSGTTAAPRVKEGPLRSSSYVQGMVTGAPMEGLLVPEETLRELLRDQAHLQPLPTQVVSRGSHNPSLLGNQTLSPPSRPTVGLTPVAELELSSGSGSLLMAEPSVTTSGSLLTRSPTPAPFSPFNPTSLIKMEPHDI
# SPIB, sequence (Q01892 whole entry): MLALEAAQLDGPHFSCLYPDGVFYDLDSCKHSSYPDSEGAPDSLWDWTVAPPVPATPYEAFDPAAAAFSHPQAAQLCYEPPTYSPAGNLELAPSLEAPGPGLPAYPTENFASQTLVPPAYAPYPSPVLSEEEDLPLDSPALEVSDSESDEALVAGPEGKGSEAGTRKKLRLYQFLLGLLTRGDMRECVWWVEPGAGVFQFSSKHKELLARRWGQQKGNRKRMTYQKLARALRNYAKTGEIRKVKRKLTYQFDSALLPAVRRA
# ELF1, sequence (P32519 whole entry): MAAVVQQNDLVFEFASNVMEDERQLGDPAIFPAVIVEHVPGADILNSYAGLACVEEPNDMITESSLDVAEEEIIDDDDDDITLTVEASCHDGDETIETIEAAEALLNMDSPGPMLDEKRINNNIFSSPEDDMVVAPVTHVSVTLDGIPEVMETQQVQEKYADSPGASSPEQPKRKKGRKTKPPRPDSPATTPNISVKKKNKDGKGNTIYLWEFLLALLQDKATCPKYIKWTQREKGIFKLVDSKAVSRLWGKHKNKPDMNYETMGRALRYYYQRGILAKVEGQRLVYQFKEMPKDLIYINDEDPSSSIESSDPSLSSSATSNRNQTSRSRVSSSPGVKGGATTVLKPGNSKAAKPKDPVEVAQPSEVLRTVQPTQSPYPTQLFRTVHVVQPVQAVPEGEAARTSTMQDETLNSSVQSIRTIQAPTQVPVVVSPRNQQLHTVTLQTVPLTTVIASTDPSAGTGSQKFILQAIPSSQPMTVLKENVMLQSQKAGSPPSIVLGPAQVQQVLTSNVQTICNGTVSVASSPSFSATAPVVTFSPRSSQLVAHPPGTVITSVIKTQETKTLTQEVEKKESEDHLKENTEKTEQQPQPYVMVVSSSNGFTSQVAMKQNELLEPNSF
# CRX, sequence (O43186 whole entry): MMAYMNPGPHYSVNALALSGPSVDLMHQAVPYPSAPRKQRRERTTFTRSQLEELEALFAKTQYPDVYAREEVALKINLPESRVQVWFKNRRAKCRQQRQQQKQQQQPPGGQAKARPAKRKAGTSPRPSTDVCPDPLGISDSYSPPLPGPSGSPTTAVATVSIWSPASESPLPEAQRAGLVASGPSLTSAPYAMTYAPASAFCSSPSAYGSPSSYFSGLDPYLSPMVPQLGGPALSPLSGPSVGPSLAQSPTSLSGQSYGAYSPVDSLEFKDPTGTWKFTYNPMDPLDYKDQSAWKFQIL
sequence,measurement,setting,value
ATCGAA,binding signal,FLI1,"1.11 fold enrichment (6-mer frequency, TF over GST control)"
same,binding signal,ELK1,"1.12 fold enrichment (6-mer frequency, TF over GST control)"
same,binding signal,GABPA,"1.1 fold enrichment (6-mer frequency, TF over GST control)"
same,binding signal,ERG,"1.1 fold enrichment (6-mer frequency, TF over GST control)"
same,binding signal,ELF1,"1.14 fold enrichment (6-mer frequency, TF over GST control)"
same,binding signal,EHF,"1.16 fold enrichment (6-mer frequency, TF over GST control)"
same,binding signal,SPI1,"1.13 fold enrichment (6-mer frequency, TF over GST control)"
same,binding signal,SPIB,"1.18 fold enrichment (6-mer frequency, TF over GST control)"
same,binding signal,ELK3,"1.08 fold enrichment (6-mer frequency, TF over GST control)"
same,binding signal,FEV,"1.08 fold enrichment (6-mer frequency, TF over GST control)"
same,binding signal,ETV5,"1.16 fold enrichment (6-mer frequency, TF over GST control)"
same,binding signal,HSF1,"1.87 fold enrichment (6-mer frequency, TF over GST control)"
same,binding signal,SPIC,"1.11 fold enrichment (6-mer frequency, TF over GST control)"
same,binding signal,ELF4,"1.14 fold enrichment (6-mer frequency, TF over GST control)"
same,binding signal,ELK4,"1.14 fold enrichment (6-mer frequency, TF over GST control)"
same,binding signal,ETV2,"1.07 fold enrichment (6-mer frequency, TF over GST control)"
same,binding signal,ELF3,"1.07 fold enrichment (6-mer frequency, TF over GST control)"
same,binding signal,CRX,"1.31 fold enrichment (6-mer frequency, TF over GST control)"
same,binding signal,ETV1,"1.13 fold enrichment (6-mer frequency, TF over GST control)"
